Results: the supplement of paper PMC7156485
± gives the standard deviation of the averaged measurements.

Assays:
Details in all cases: concentration: 10 µM; 24 h
[1] = tested on: HCC1569; assay: cell number relative to DMSO (% of DMSO); higher = more cells (less growth inhibition / toxicity)
In short: (§1)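 H1.0 nuclear intensity or cell number is expressed as percent of the plate control, with the median of replicates taken. HCC1569 and TDF cells were treated with compounds at 10 µM for 24 h at 37 °C, in triplicate, then fixed and immunostained for H1.0 with DAPI as a nuclear stain. HCC1569 values were smoothed to correct for positional effects.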

[2] = tested on: TDF; assay: as above
In short: as §1

[3] = tested on: TDF; assay: H1.0 immunofluorescence intensity relative to DMSO (% of DMSO); higher = stronger H1.0 induction, active = 120 or more
In short: as §1

[4] = tested on: HCC1569; assay: H1.0 immunofluorescence intensity relative to DMSO (% of DMSO); higher = stronger H1.0 induction, active = 140 or more
In short: as §1
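Wherever H1.0 immunofluorescence intensity relative to DMSO is given: TDF is a line of transformed human dermal fibroblasts of mesenchymal origin.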
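Wherever cell number relative to DMSO is given: TDF denotes transformed human dermal fibroblasts of mesenchymal origin.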

Compound	cell number [1]	cell number [2]	H1.0 immunofluorescence intensity [3]	H1.0 immunofluorescence intensity [4]
CC1=C2C(=COC(C)C2C)C(=O)C(C(=O)O)=C1O (stereo not drawn) [Citrinin]	104	102	101 (inactive)	97.8 (inactive)
CCCCCCC=CCCCCCCCCCC(=O)O [11(E)-Octadecenoic acid]	101	99.5	105 (inactive)	103 (inactive)
C=CCCCCCCCCC(=O)O [10-Undecenoic acid]	102	103	104 (inactive)	105 (inactive)
COc1ccc2c(c1)c(CC(=O)N1CCOCC1)c(C)n2C(=O)c1ccc(Cl)cc1 [Indomethacin morpholinylamide]	105	100	90.6 (inactive)	85.5 (inactive)
CC1(C)CCCC2(C)C1CCC1(C)OC(=O)CC12 [(3aR)-(+)-Sclaerolide]	99	105	92.9 (inactive)	84.9 (inactive)
COc1ccc(Br)cc1S(=O)(=O)NC(=O)/C=C/c1ccccc1Cc1ccc2ccccc2c1	98.1	103	90.2 (inactive)	103 (inactive)
CCCCn1c(=O)c2c(ncn2CC(C)=O)n(CCCC)c1=O [Denbufylline]	103	112	87.3 (inactive)	106 (inactive)
CCCNCC(O)COc1ccccc1C(=O)CCc1ccccc1.Cl [(S)-(-)-propafenone hydrochloride]	98.4	104	90.3 (inactive)	111 (inactive)
CCCCCC(O)C=CC1C(O)CC(=O)C1CC=CCCCC(=O)O (stereo not drawn) [Prostaglandin E2]	100 ± 2.4	102 ± 6.3	95.7 (inactive)	100 (inactive)
CC(CN1CCC(Cc2ccccc2)CC1)C(O)c1ccc(O)cc1.Cl (stereo not drawn) [Ro 25-6981 hydrochloride]	105	101	86.4 (inactive)	96.6 (inactive)
C=C1C(=O)OC2C1CCC(C)=CCCC1(C)OC21 (stereo not drawn) [Parthenolide]	65.2 ± 7.3	50.3 ± 3.6	119 (inactive)	149 (active)
CCCN(CCc1ccccc1)C1CCc2c(O)cccc2C1 (stereo not drawn) [2-(N-Phenethyl-N-propyl)amino-5-hydroxytetralin]	105	96.6	89.4 (inactive)	106 (inactive)
CC(C)(C)NCC(O)COc1nsnc1N1CCOCC1.O=C(O)C=CC(=O)O [(S)-Timolol maleate]	106	105	87.4 (inactive)	97.9 (inactive)
CC(C)NCC(O)c1ccc(NS(C)(=O)=O)cc1.Cl (stereo not drawn) [Sotalol.HCl]	102	111	88.1 (inactive)	99 (inactive)
Nc1ccc(S(=O)(=O)Nc2ccnn2-c2ccccc2)cc1 [Sulfaphenazole]	107	113	89.8 (inactive)	106 (inactive)
CS(=O)(=O)N1CCN(Cc2cc3nc(-c4cccc5[nH]ncc45)nc(N4CCOCC4)c3s2)CC1	57.3	77.8	85.3 (inactive)	137 (inactive)
Cl.c1ccc(C2CCCC2NC2=NCCCCCCCCCCC2)cc1 (stereo not drawn) [MDL 12,330A hydrochloride]	105	109	85.7 (inactive)	88.1 (inactive)
CCCOC(=O)c1c(-c2ccccc2)nc(CC)c(C(=O)SCC)c1CCC	102	90.7	93.7 (inactive)	96.3 (inactive)
CCCn1c(=O)c2[nH]c(-c3ccc(S(=O)(=O)O)cc3)nc2n(CCC)c1=O [1,3-Dipropyl-8-p-sulfophenylxanthine]	104	106	90.4 (inactive)	92.6 (inactive)
CCS(=O)(=O)CCn1c([N+](=O)[O-])cnc1C [Tinidazole]	107	104	102 (inactive)	105 (inactive)
O=c1onc2n1-c1cc(Br)ccc1OC2	97.4	104	94 (inactive)	96 (inactive)
O=C(C=Cc1ccc(O)c(O)c1)OC1CC(O)(C(=O)O)CC(O)C1O (stereo not drawn) [Chlorogenic acid]	100	98.2	103 (inactive)	100 (inactive)
CN(C)CCCN1c2ccccc2Sc2ccc(Cl)cc21.Cl [Chlorpromazine hydrochloride]	88.5	64.4	135 (active)	144 (active)
O=C(Oc1cc(S(=O)(=O)c2ccccc2)ccc1[N+](=O)[O-])c1ccc(Cl)cc1 [2-nitro-5-(phenylsulfonyl)phenyl 4-chlorobenzoate]	99.5	87.8	96.7 (inactive)	111 (inactive)
CCCCCC=CCC=CCC=CCC=CCCCC(=O)OC(CO)CO [2-Arachidonoylglycerol]	104	107	97.3 (inactive)	99.5 (inactive)
CC1COc2c(N3CCN(C)CC3)c(F)cc3c(=O)c(C(=O)O)cn1c23 (stereo not drawn) [Ofloxacin]	101.5 ± 0.68	101 ± 5.3	95 (inactive)	96.5 (inactive)

Compound	cell number [1]	cell number [2]	H1.0 immunofluorescence intensity [3]	H1.0 immunofluorescence intensity [4]
CNCCC(Oc1ccccc1OC)c1ccccc1.Cl (stereo not drawn) [Nisoxetine hydrochloride]	98.6	111	99.4 (inactive)	101 (inactive)
COc1ccccc1NC(=O)Nc1nc(-c2cccnc2)nc2ccccc12	97.6	102	95.1 (inactive)	104 (inactive)
Cl.O=C1NCC2(CCN(CCc3ccccc3)CC2)O1 [Fenspiride hydrochloride]	98.2	105	93.2 (inactive)	91 (inactive)
CCCCCCCCCCCC=CCCCCC(=O)O [6(E)-Octadecenoic acid]	100	101	102 (inactive)	89.5 (inactive)
C#CCN1C(C)=C(C(=O)OC)C(c2cccc([N+](=O)[O-])c2)C(C(=O)OCC)=C1C (stereo not drawn)	97.2	107	89.2 (inactive)	103 (inactive)
CC1=CC(=O)C2=C(C)CCC3C(C)C(=O)OC3C12 (stereo not drawn) [Leucomisine]	99.3	111	96.5 (inactive)	95.6 (inactive)
Cc1ccc(-c2c(-c3nn(C)c4ncnc(N5CC[C@H](N6CCCCC6)C5)c34)cnn2C)cc1	99.6	96.4	103 (inactive)	99.2 (inactive)
Cl.O=C(O)C1CCCN(CCC=C(c2ccccc2)c2ccccc2)C1 (stereo not drawn)	97.9	92.7	98.1 (inactive)	98.1 (inactive)
COc1ccc(-c2coc3cc(O)ccc3c2=O)cc1 [Formononetin]	104	103	87.5 (inactive)	80.9 (inactive)
Fc1ccc(-c2nc3n(c2-c2ccncc2)CCS3)cc1	95.4	108	92.3 (inactive)	107 (inactive)
CCOC(=O)C1=C(C)NC(C)=C(C(=O)OCC)C1 [Diludin]	97.2	103	93.7 (inactive)	97.2 (inactive)
O=C1CCC(N2C(=O)c3ccccc3C2=O)C(=O)N1 (stereo not drawn) [Thalidomide]	101	102	97.1 (inactive)	96.7 (inactive)
CC1CCC(C(C)(C)O)CC2=C1CCC2C (single isomer, unassigned; (-)) [(-)-Guaiol]	99.2	102	102 (inactive)	106 (inactive)
COc1cc2c3cc1Oc1c(OC)c(OC)cc4c1C(Cc1ccc(O)c(c1)Oc1ccc(cc1)CC3N(C)CC2)N(C)CC4.Cl.Cl (stereo not drawn)	90.4	92.2	104 (inactive)	109 (inactive)
Clc1ccccc1C(c1ccccc1)(c1ccccc1)n1ccnc1 [Clotrimazole]	75.1	69.1	104 (inactive)	108 (inactive)
Nc1ccc(S(=O)(=O)Nc2ncccn2)cc1 [Sulfadiazine]	101	108	95.6 (inactive)	96.7 (inactive)
CC1(C(=O)O)CCC2(C)CCC3(C)C(=CC(=O)C4C5(C)CCC(O)C(C)(C)C5CCC43C)C2C1 (stereo not drawn)	102	108	98.4 (inactive)	84.4 (inactive)
Nc1nc(=O)n(C2CSC(CO)O2)cc1F (stereo not drawn) [Emtricitabine]	105	99.4	96.1 (inactive)	105 (inactive)
CC(=O)NC1C(N=C(N)N)C=C(C(=O)O)OC1C(O)C(O)CO (stereo not drawn)	102	115	99.2 (inactive)	99 (inactive)
O=C1NCCN1CCN1CCC(c2cn(-c3ccc(F)cc3)c3ccc(Cl)cc23)CC1	66.8	39.3	213 (active)	139 (inactive)
Cc1ccc(OCC(O)C(C)NC(C)C)c2c1CCC2.Cl (stereo not drawn) [ICI 118,551 hydrochloride]	101	104	96.9 (inactive)	98.4 (inactive)
CC1CS(=O)(=O)CCN1/N=C/c1ccc([N+](=O)[O-])o1 (stereo not drawn)	96.4	102	98.5 (inactive)	95.5 (inactive)
CCOC(=O)Nc1ccc(NCc2ccc(F)cc2)nc1N.O=C(O)C=CC(=O)O [Flupirtine maleate]	97.3	99.2	89.1 (inactive)	105 (inactive)
CC(=O)ONC1=c2ccccc2=NC1=C1C(=O)Nc2cc(Br)ccc21	55.8	51.1	116 (inactive)	188 (active)
CCCCCC=CCC=CCC=CCCCCC(=O)O [γ-Linolenic acid (18:3 n-6)]	99.3	96.9	96.6 (inactive)	98.8 (inactive)
CCCCCCCCCCCCCCC(F)C(=O)O (stereo not drawn) [2-Fluoropalmitic acid]	105	102	99.7 (inactive)	104 (inactive)
